Several values for one entry are separate records, joined by “and”; a condition that tells them apart may be missing. Equal entries are not always repeated. About 83,000 compounds went through this panel and 20% of them were active in at least one assay; those are over-represented in the sample as a whole.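 96-well plates, one dose, 48 hours. Percent growth reported; active if below 10.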 Activity calls are given as the source filed them.
test system: HL-60(TB) leukemia; assay: NCI-60 one-dose screen, 48 h (100 = growth as untreated, 0 = no growth, -100 = all killed); conditions: 10 µM unless noted

Row | Structure (SMILES) | growth
1 | CCN(CC)c1ccc2c(cc1=O)[C@@H](NC(C)=O)CCc1cc(OC)c(OC)c(OC)c1-2 | -56.8% (active)
2 | CC1=Nc2cnc(Nc3ccc(OCCN4CCCC4)cc3)nc2Nc2ccccc21 | 76.4% (inactive)
3 | CC(C)(C)NCCC(O)c1cc2c(Cl)cc(Cl)cc2c2cc(C(F)(F)F)ccc12 (configuration not stated) | -60.9% (active)
4 | COc1cc2c(Nc3ccc(Cl)c(Cl)c3F)ncnc2cc1OCC1C[C@@H]2CN(C)C[C@@H]2C1 (some centres not stated) | -53.2% (active) and 41.1% (inactive)
5 | CCCCC[C@@H]1Cc2cc(O)c(C(=O)O)c3c2[C@H](C[C@]2(OC[C@@H](CC(=O)[C@@](C)(CC)C(=O)OC)[C@@H]2C)O3)O1 | 116% (inactive)
6 | CC1(C)CC[C@]2(C(=O)O)CC[C@]3(C)C(=CC[C@@H]4[C@@]5(C)C/C(=C/O)C(=O)C(C)(C)[C@@H]5CC[C@]43C)[C@@H]2C1 | 4.77% (active)
7 | CN(C)c1ccc(C(=N)c2ccc(N(C)C)cc2)cc1 | 12.3% (inactive) and 6.84% (active)
8 | CCOP(=O)(OCC)c1nc(-c2ccccc2)oc1NCc1cccnc1 | 102% (inactive)
9 | COc1ccc(/C=c2\sc3n(c2=O)C2C(NN=3)N(C)C(=O)N2C)cc1 (configuration not stated) | -47.5% (active)
10 | CN1CCN(C(=O)c2ccc(NC(=O)Nc3ccc(-c4nc(N5CCOCC5)c5cccn5n4)cc3)cc2)CC1 | 7.69% (active)
11 | C=C(CN1CCc2c([nH]c3ccccc23)C1)c1ccc(C(=O)Nc2ccon2)cc1 | 99% (inactive)
12 | O=CN1N=C(c2ccc(Cl)cc2)CC1c1cccc(Nc2ccnc3cc(Cl)ccc23)c1 (configuration not stated) | -24.6% (active)

— PubChem BioAssay (NCI)
